# Bioassay records: PubChem, The Scripps Research Institute Molecular Screening Center
# This is a sample that favours compounds with a hit; in the whole collection about 4.1% have one here.
# DAX1 inh-1: DAX1 (NR0B1) inhibitors, primary screen, cell-based, HEK293, Gal4-DAX1, luciferase luminescence. Nuclear receptor subfamily 0 group B member 1 (Homo sapiens), P51843. HEK293 Gal4-DAX1 luciferase reporter. inhibition, % at 6.75 µM. 340,000 tested, 0.99% active. AID 504766, 2011;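 active = inhibition above the mean over all tested compounds plus 3 SD, cut at about 4.2% in these data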;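 also: 0% = DAX1-transfected cells with DMSO and 100% = empty-vector control cells with DMSO; inhibition shows as a rise in luminescence from relieved DAX1 repression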
# hgDAF12 agonist: H. glycines DAF-12 receptor agonists, primary screen, cell-based, luminescence, HEK293, GAL4 fusion, UAS-luciferase. HEK293 GAL4-hgDAF12 UAS-luciferase reporter, agonist luminescence; normalized to butyrate control. activation, % at 6.8 µM. 370,000 tested, 1.8% active. AID 687014, 2013;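 active = activation above a cutoff set at the mean of all screened compounds plus 3 SD, cut at about 10% in these data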;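 also: 0% = DMSO wells and 100% = sodium butyrate wells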
# hcDAF-12 act: H. contortus DAF-12 nuclear receptor activators, primary screen, cell-based, luminescence, HEK293, lit1-tk-luc reporter | HEK293 hcDAF-12 lit1-tk-luc reporter; 0% DMSO, 100% Δ7-dafachronic acid | activation, % at 6.8 µM | 370,000 tested, 1.4% active;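 active = activation above the mean of all tested compounds plus 3 SD, cut at about 5.5% in these data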;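 also: 100% = response to 3 µM Δ7-dafachronic acid high control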
# ssDAF12 agonist: S. stercoralis DAF-12 nuclear receptor activators, primary screen, cell-based, luminescence, HEK293, GRIP1 co-expression, lit1-tk-luc | Nuclear hormone receptor DAF-12 (Strongyloides stercoralis) | HEK293 ssDAF-12/GRIP1 lit1-tk-luc reporter; % of 3 µM dafachronic acid response | activation, % at 6.8 µM | 370,000 tested, 1% active | AID 652126, 2013;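 active = activation above the mean over all tested compounds plus 3 SD, cut at about 0.9% in these data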;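 also: 0% = DMSO-only wells and 100% = 3 µM delta7-dafachronic acid wells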
# DAX1 inh-2: DAX1 (NR0B1) inhibitors on StAR promoter, primary screen, cell-based, luminescence, SF-1 (NR5A1), full-length DAX-1; HEK293T StAR-luciferase reporter, SF-1/DAX-1 repression relief; inhibition, % at 6.8 µM; 370,000 tested, 1.1% active; AID 652010, 2013;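 active = inhibition above the mean over all tested compounds plus 3 SD, cut at about 3.6% in these data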;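 also: 0% = DAX-1 cells with DMSO and 100% = cells lacking DAX-1 with DMSO; higher inhibition means more luminescence from relief of DAX-1 repression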
# DAX1 conf: DAX1 (NR0B1) inhibitors relieving SF-1 repression, confirmation, cell-based, luminescence, HEK293T, full-length DAX-1, SF-1 activated StAR promoter. shares compounds with DAX1 inh-2. HEK293T StAR-promoter luciferase reporter, SF-1/DAX-1 repression. inhibition, % at 6.8 µM. 2,400 tested, 87% active. AID 652134, 2013;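 active = inhibition above the average of every tested compound plus 3 SD, cut at about 3.8% in these data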;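 also: 0% = DAX-1 cells with DMSO and 100% = no DAX-1 control cells with DMSO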
# Target sequence (P51843 whole entry, looked up): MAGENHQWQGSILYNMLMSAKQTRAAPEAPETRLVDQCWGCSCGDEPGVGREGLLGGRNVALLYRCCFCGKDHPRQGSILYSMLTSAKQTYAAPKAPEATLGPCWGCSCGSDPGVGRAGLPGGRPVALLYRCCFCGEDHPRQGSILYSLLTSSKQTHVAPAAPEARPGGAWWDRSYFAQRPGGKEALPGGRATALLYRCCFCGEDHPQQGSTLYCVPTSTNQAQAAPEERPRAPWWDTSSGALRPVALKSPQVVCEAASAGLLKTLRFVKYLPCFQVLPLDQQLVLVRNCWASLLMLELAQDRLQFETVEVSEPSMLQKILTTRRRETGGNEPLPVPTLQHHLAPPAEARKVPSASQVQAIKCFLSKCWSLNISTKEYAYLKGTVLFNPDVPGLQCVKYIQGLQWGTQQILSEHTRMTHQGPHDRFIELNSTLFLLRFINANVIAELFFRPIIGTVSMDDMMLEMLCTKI
# SF1 AF2mut Luc: StAR reporter signal changes without DAX1, counter-screen for DAX1 inhibitor project, cell-based, luminescence, AF-2 mutant SF-1, transactivation. shares compounds with DAX1 inh-2. HEK293 StAR-luciferase, SF-1 AF2 mutant. inhibition, % at 6.8 µM. 2,400 tested, 78% active;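 active = inhibition above the mean of all tested compounds plus 3 SD, cut at about 3% in these data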;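 also: 0% = DAX-1 transfected cells with DMSO and 100% = cells without DAX-1 with DMSO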
# Active calls of the source: *; / = no result shown.
SMILES,DAX1 inh-1,hgDAF12 agonist,hcDAF-12 act,ssDAF12 agonist,DAX1 inh-2,DAX1 conf,SF1 AF2mut Luc
Cn1nccc1C(=O)Nc1ccc2c(c1)OCO2,0.5,8.8,1.7,-0.5,4.7*,5.8*,3.9*
CN(Cc1ccccc1F)C(=O)C1C2C=CC3(CN(Cc4ccccc4)C(=O)C13)O2 (stereo unspecified),/,-1.3,0.1,-0.8,0.1,/,/
O=C(NN1C(=O)c2ccccc2C1=O)c1ccncc1,0.8,-2.3,-1.1,-1.8,0.2,/,/
Cc1n[nH]c(C)c1S(=O)(=O)NC(C)Cc1ccccn1 (stereo unspecified),/,3.4,1.6,-1.1,0.0,/,/
O=c1cc(-c2ccc(O)c(O)c2)oc2c1ccc1ccccc12,-1.0,-2.2,-1.6,-1.9,-1.2,/,/
C#CCN1CC(N(C)CCOC(=O)c2cc(C)cc(C)c2)CS1(=O)=O (stereo unspecified),/,-3.7,-2.7,-1.1,0.7,/,/
CCc1ccc(CCNC(=O)OC2CCC23CCC(c2ccccc2)CC3)cc1 (stereo unspecified),/,2.1,-1.3,-0.5,-0.8,/,/
Cc1ccc2c(c1)[C@H]1[C@H](CO2)[C@H](c2ccccc2)[C@]2(C)C(=O)Nc3cc(F)ccc3C(=O)N12,-1.6,5.2,0.2,-1.1,-1.6,/,/
Cc1ccc(Cl)cc1N1CCN(C(=O)Cc2c(C(=O)O)[nH]c3ccc(Cl)cc23)CC1,-0.2,-2.3,1.3,-0.4,0.5,/,/
Cc1ccccc1NC(=O)CCS(=O)(=O)c1ccccc1,/,1.2,1.8,-0.6,-0.1,/,/
CCOCCCNC(=O)c1cc2c(-c3ccc(Cl)cc3)nn(C)c2s1,-1.6,1.6,4.7,-1.3,-1.1,/,/
COc1ccc(C(=O)CN2CCN(CCN3C(=O)c4cccc5cccc(c45)C3=O)CC2)cc1,-0.5,-0.1,-0.9,-0.8,-0.2,/,/
C/C(=N\NC(=S)NC(C)C)c1cccc([N+](=O)[O-])c1,1.1,2.6,-1.9,-1.7,-1.0,/,/
O=c1cc(-c2ccc(O)c(O)c2)oc2ccc3ccccc3c12,-3.9,10.4*,3.4,0.1,8.4*,1.0,-4.8
CC(C)c1ccc(CNNC(=O)c2ccccc2)cc1,0.5,7.7,2.6,-0.8,0.3,/,/
Nc1ccc(C(=O)Nc2nccs2)cc1,0.6,9.9,2.7,-1.2,4.8*,5.1*,4.7*
Cc1ccc(-c2nn(-c3ccccc3)cc2/C=N/NC(=O)c2ccc(Br)o2)cc1,1.0,1.0,3.1,-0.7,0.9,/,/
O=C(Nc1ccc(Cl)cc1Cl)c1ccc2c(=O)n3c(nc2c1)CCC3,2.8,5.2,2.5,0.3,8.7*,11.4*,7.5*
CCc1nnc(NS(=O)(=O)c2ccc(NC(=O)c3cccc(Br)c3)cc2)s1,-0.3,0.1,2.2,-0.2,4.5*,1.2,0.1
COc1cccc(/C=C/C(=O)NNC(=O)c2ccccc2)c1OC,3.4,8.4,3.2,-1.0,5.2*,5.1*,2.2
O=C(Nc1ccc(F)c(Cl)c1)c1csc([C@@H]2C[C@H](O)[C@@H](CO)O2)n1,/,1.6,3.0,-1.0,4.7*,3.0,2.2
COc1ccc(Cn2cc(CN3CC(N4CCN(C5CCN(C)CC5)CC4)CS3(=O)=O)nn2)cc1 (stereo unspecified),/,-1.3,-0.2,-1.4,7.6*,1.8,-0.5
Cc1ccnc(NC(=O)c2ccc(S(=O)(=O)N3CCC(C)CC3)cc2)c1,2.2,11.0*,3.7,0.3,10.9*,13.2*,7.6*
CC(=O)Nc1ccc(C)c([N+](=O)[O-])c1,-0.5,-1.4,-2.5,-1.4,-0.4,/,/
O=c1cc(-c2ccccc2)oc2cc(O)c(O)c(O)c12,1.9,10.4,3.5,-1.4,5.5*,9.6*,5.1*
SMILES,DAX1 inh-1,hgDAF12 agonist,hcDAF-12 act,ssDAF12 agonist,DAX1 inh-2,DAX1 conf,SF1 AF2mut Luc
Cc1onc(-c2c(F)cccc2Cl)c1C(=O)NC1CC1,0.1,-0.4,1.4,-0.7,0.5,/,/
CCCCNC(=O)C[C@@H]1C[C@@]2(C(=O)OCC)CCCC=C2N(CCc2ccc(OC)c(OC)c2)C1=O,/,-1.7,-1.4,-1.7,5.2*,1.4,-0.7
O=C(CSc1nc2ccccc2[nH]1)NN=Cc1ccccc1C(=O)O,/,9.5,5.9*,0.2,5.5*,12.0*,7.8*
Cc1ccc(-c2csc(N/N=C/c3ccco3)n2)cc1,0.4,3.6,0.6,-0.6,1.0,/,/
O=C(NCc1ccccn1)c1cccc(S(=O)(=O)N2CCCCC2)c1,-0.3,4.0,1.1,-1.1,4.7*,1.6,1.6
CCN1CCN(S(=O)(=O)c2ccc(Cl)c(C(=O)NCCc3ccccc3)c2)CC1,0.8,6.9,2.5,0.1,5.6*,3.1,2.7
CCCCCCC[C@@H](C/C=C/CCC(=O)N(C)C/C(=C/Cl)C/C(=C\C(=O)N1CC(OC)=CC1=O)OC)OC,2.7,-12.4,-0.5,0.0,18.8*,6.2*,-5.4
CCOc1cc(N2CCOCC2)c(OCC)cc1NC(=O)Cn1nc(C)c([N+](=O)[O-])c1C,-1.2,2.1,-1.5,-0.9,4.7*,2.1,1.0
COc1ccc(/C=C/CN2CCC(n3nccc3NC(=O)C3CC3)CC2)cc1,-0.2,1.9,-1.0,-0.9,-0.4,/,/
Cc1noc(C)c1COc1cccc(C(=O)Nc2ccc(Br)cc2F)c1,-1.8,0.7,-2.6,-1.5,-2.9,/,/
Nn1c(SCC(=O)NC2CCCCC2)nnc1-c1cc(-c2ccccc2)n[nH]1,/,2.7,-0.2,-1.8,-0.7,/,/
